# HCMV inh – blocks human cytomegalovirus replication; activity change, negative = inhibition, % at 57.5 µM; AID 1259415; HFF cells, HCMV-luciferase reporter, 72 h; stronger effect = lower value; actives 4.5% (n = 410,000); in the data active means activity change below about -60%; inconclusive means no clear call, values can overlap the other calls; inactive means above about -39%
#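 Human foreskin fibroblasts infected with luciferase-reporter HCMV at MOI 1 PFU/cell, compounds at two doses. Luciferase measured 72 h post infection; normalized to buffer-only basal and Salinomycin (10uM) controls.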
# Sm TGR inh – S. mansoni TGR enzyme inhibition. Q962Y6. purified TGR, DTNB reduction, TNB absorbance 405 nm. Potency, µM (series often up to 114 µM), inactives show at the highest dose activity change, negative = inhibition, usual class: inhibitors. actives 3% (n = 360,000); further: potency means the concentration at half of the fitted maximal effect; nearly all actives have a fitted effect of over 60% in size
#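 TGR 20 nM + NADPH 100 uM (dispensed conc.), cpd preinc 15 min RT; start with NADPH (500 uM addition) then DTNB (15 mM addition). Kinetic TNB absorbance, 405 nm filter. Four-parameter Hill fit across titration.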
# Pf growth 96h – P. falciparum growth inhibition at 96 hours; P. falciparum luciferase reporter growth, 96 h; Potency, µM (highest dose often 28.7 µM), without a hit: at the highest dose activity change, negative = inhibition, usual class: inhibitors; actives 6.9% (n = 320,000); AID 504834; further: potency means the concentration at half of the fitted maximal effect
#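 Readout is luminescence from an integrated firefly luciferase in P. falciparum. Red cells, 2% hematocrit and 0.05% parasitemia final, were cultured with compound through two parasite generations (96 hours) at 37 C, 5% CO2.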
# Giardia FBPA inh – Giardia lamblia aldolase inhibition. Potency, µM (top dose mostly 59.6 µM), for inactives: top-dose activity, negative = inhibition, hits mostly inhibitors. A8B2U2. actives 0.71% (n = 290,000). AID 2451. purified Giardia FBPA; further: potency means the concentration at half of the fitted maximal effect; nearly all actives have a fitted effect of over 55% in size
# Target sequence (A8B2U2 whole entry, looked up): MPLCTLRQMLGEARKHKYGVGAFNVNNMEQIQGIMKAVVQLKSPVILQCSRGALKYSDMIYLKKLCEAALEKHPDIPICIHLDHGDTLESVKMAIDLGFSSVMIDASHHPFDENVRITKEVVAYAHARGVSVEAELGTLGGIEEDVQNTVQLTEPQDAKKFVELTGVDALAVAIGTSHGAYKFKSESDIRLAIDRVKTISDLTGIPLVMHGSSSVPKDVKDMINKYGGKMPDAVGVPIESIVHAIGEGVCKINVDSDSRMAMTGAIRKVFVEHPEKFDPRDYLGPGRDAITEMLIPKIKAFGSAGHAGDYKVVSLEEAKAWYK
#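 40 nM FBPA preincubated 10 min at RT with compound (up to 57.5 uM final), then substrate plus GAPDH/TPI/NAD/arsenate coupling and diaphorase/resazurin added. Fluorescence read after 20 min at RT, 525/598 nm.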
# Pf growth 48h – P. falciparum growth inhibition at 48 hours (one generation); actives 5.9% (n = 310,000); P. falciparum luciferase growth in erythrocytes, 48 h; AID 504832; Potency, µM (series often up to 28.7 µM), without a hit: at the top dose activity change, negative = inhibition, actives largely listed as inhibitors; further: potency means the concentration at half of the fitted maximal effect
#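 Growth was read as firefly luciferase luminescence after a 48 h, 37 C, 5% CO2 exposure of compounds to reporter-bearing P. falciparum cultures (0.1% parasitemia, 2% hematocrit final) in Albumax-supplemented RPMI 1640.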
# The depositor's hits bear a star; i = inactive; u = inconclusive; x = no result given; [ ] = dose if it differs, or a comment. Only some compounds are listed: those with a hit (about 14% of all), similar ones and a draw of the others. Unless noted, the call rests on the fitted dose curve; in most records, active means well fitted curve in the direction sought with a large enough effect; inconclusive means small, poorly fitted or top-dose-only effect, or another doubt; inactive means no such curve, though single readings can be large; an effect the other way counts as inactive or inconclusive. On the % scale 0 is the no-effect control and ±100 the full control effect.
SMILES,HCMV inh,Sm TGR inh,Pf growth 96h,Giardia FBPA inh,Pf growth 48h
CC(C)OC(=O)CSc1nnc2c3ccccc3n(C)c2n1,-38.8,x,-11.3%,-2.8%,8.8%
Cc1ccc(CSc2nc3ccccc3c(=O)n2Cc2ccco2)cc1,2.1,u,9.28µM*,1.4%,13.1µM*
CCn1c(=O)n(CC)c2cc(N3CCCC3)c(NC(=O)c3cccc(Cl)c3)cc21,-21.0,-25.7%,11.7µM*,-24.7%,u
O=C1NC(=O)N(c2ccc(Cl)cc2)C(=O)/C1=C\c1ccc(Sc2nc3ccccc3[nH]2)o1,-9.3,8.91µM*,-0.2%,-4.7%,-14.3%
Cc1cccc(C(C(=O)NC2CCCC2)N(C(=O)c2csnn2)C2CCCC2)c1 (centres undefined),7.3,-11.6%,u,-4.8%,u
Cc1[nH]c2ccccc2c1/C=N/NC(=O)C1CC1(c1ccccc1)c1ccccc1 (centres undefined),-20.8,-2.8%,452.1%,-1.3%,u
COC(=O)CNC(=O)c1cn(-c2ccc(C)c(C)c2)c(=O)c2ccccc12,-6.0,6.3%,31.6%,8.4%,u
C/C(=N\NC(=O)c1ccccc1Cl)c1ccccn1,-96.7*,8.0%,-4.9%,u,1.65µM*
Cc1cccc(N2CC(O)(c3cccs3)[N+]3=C2CCCC3)c1 (centres undefined),-13.6,-0.7%,-71.7%,8.5%,1.1%
Cc1cccc(-c2nc(C#N)c(N3CCCCC3)o2)c1,u,-4.0%,72.2%,-3.0%,97.9%
CCN(CC)S(=O)(=O)c1ccc(-c2nnc(SCc3nnc(-c4ccccc4)o3)o2)cc1,-18.3,-21.8%,3.7µM*,2.3%,-0.2%
Cc1ccc(C)c(Cn2cnc3ccccc3c2=O)c1,-14.7,-3.2%,x,x,x
Cc1[nH]c(C)c(C(=O)/C=C/c2ccc([N+](=O)[O-])cc2)c1C,-100.9*,u,-22.2%,-5.4%,u
O=C(CCc1nnc(COc2ccccc2)o1)NCc1ccccc1C(F)(F)F,u,-4.0%[57.1 µM],0.0%,-3.2%,-6.4%
COCCn1nnnc1C(C(C)C)N(Cc1cccnc1)Cc1ccccc1Cl (centres undefined),0.6,u,-0.4%,2.2%,10.4µM*
CCOC(=O)c1ccc(CC(=O)c2ccc(O)cc2O)o1,-11.4,-22.2%,x,3.0%,-11.2%
COC(=O)Nc1ccc([N+](=O)[O-])cc1OC,-6.4,-4.5%,i,0.2%,25.8%
Cc1ccc(C(=O)C[n+]2cc(-c3ccc(C)cc3)n3c2CCCCC3)cc1,-101.7*,8.3%,0.415µM*,5.4%,0.415µM*
O=C(Nc1ccc([N+](=O)[O-])cc1)N1CCCCC1,-26.3,2.5%,8.28µM*,2.3%,22.6%
Cc1cccc2c1-c1sc(C(=O)NCCCN3CCN(c4cccc(Cl)c4)CC3)cc1CO2,-74.5*,0.1%,x,x,x
COc1ccc2c(c1OC)CN(C)CCc1cc3c(cc1C(O)C2)OCO3 (centres undefined),x,-0.6%,-0.6%,4.8%,31.3%
CC1=CC2(C)NC(=O)C(C)C12 (centres undefined),-7.5,x,x,x,x
N#CC1(C#N)CC(C=O)=C(N)C1(C#N)CC(=O)C12CC3CC(CC(C3)C1)C2 (centres undefined),-1.8,39.8µM*,u,-2.9%,u
O=S(=O)(c1ccc(-c2nnc(SCc3nnc(-c4ccccc4)o3)o2)cc1)N1CCCC1,-5.0,1.2%,88.2%,7.8%,u
C=CCOC(=O)C(C#N)c1nc2ccccc2nc1N1CCN(Cc2ccccc2)CC1 (centres undefined),-4.0,-10.4%,-20.7%,-13.1%,u
SMILES,HCMV inh,Sm TGR inh,Pf growth 96h,Giardia FBPA inh,Pf growth 48h
O=C1C(NS(=O)(=O)c2ccc(Br)cc2)=C(N2CCCCC2)C(=O)c2ccccc21,6.3,-17.5%,9.28µM*,u,11.7µM*
Fc1cccc(Nc2nc3ccccc3n3nnnc23)c1,167.9,2.7%,6.57µM*,2.2%,x
CCCCn1c(N)c(N(CCOC)C(=O)c2ccc(N3C(=O)CCC3=O)cc2)c(=O)[nH]c1=O,12.4,-0.8%,6.5%,x,1.6%
Cc1sc2nc(C3CC3)nc(N3CCN(C(=O)c4ccc(F)cc4)CC3)c2c1C,-81.0*,11.1%,3.2%,x,u
Cc1ccc(NS(=O)(=O)c2cccc(C(=O)NCC(c3ccco3)N3CCCC3)c2)cc1 (centres undefined),0.0,-21.2%,u,x,13.1µM*
O=C(Cc1ccccc1[N+](=O)[O-])NCC(O)c1ccc2c(c1)OCO2 (centres undefined),-14.4,x,x,x,x
CCN(CC)CCCN(C(=O)c1cccc(C)c1)c1nc(-c2ccc(OC)cc2)cs1,-94.7*,-5.6%,4.15µM*,-14.4%,u
Cc1cc(C)cc(NC(=O)C2CCCN(S(=O)(=O)c3cnc[nH]3)C2)c1 (centres undefined),-25.8,-4.9%,3.29µM*,-3.4%,2.4%
Cc1cccc(C)c1NS(=O)(=O)c1ccc(-c2cnc(C3CC3)o2)cc1,x,2.8%,u,x,u
Cc1cccc2c1-c1sc(C(=O)NCCCN3CCN(c4ccccc4F)CC3)cc1CO2,-108.4*,0.0%,x,x,x
Cc1ccccc1-c1cc(C(=O)NCC2CC2)nn1CC1CC(c2cccc([N+](=O)[O-])c2)=NO1 (centres undefined),-11.1,-4.1%,2.62µM*,x,5.22µM*
O=c1cc(CSc2nnnn2-c2ccccc2)nc2sccn12,-35.6,3.1%,u,-7.5%,-4.8%
COc1ccccc1N1CCNC(C)C1=O (centres undefined),9.9,-13.8%,u,u,45.6%
O=C(Nc1ccccc1)Nc1cnccn1,-7.8,-4.2%,58.7%,5.1%,6.3%
O=C(NCc1ccccc1)C1=C[C@H](c2csc3ccccc23)C[C@H](OCc2ccc(CO)cc2)O1,-61.0*,-9.6%,13.1µM*,-23.4%,9.28µM*
CCn1c(=O)n(CC)c2cc(N3CCCC3)c(NC(=O)c3ccc(OC)c(Br)c3)cc21,-21.3,u,-22.0%,-21.7%,13.1µM*
CCN(c1cccc(C)c1)S(=O)(=O)c1cn(CC(=O)OC)c2ccc([N+](=O)[O-])cc12,-22.9,2.1%,u,-3.9%,6.8%
CCOc1ccc(Nc2cc(C)nc(-n3nc(C)cc3C)n2)cc1,-84.2*,-3.5%,u,12.5%,1.85µM*
CC(Nc1oc(-c2ccc(COc3ccccc3)o2)nc1C#N)c1ccccc1 (centres undefined),-79.0*,-11.5%,x,x,x
Fc1ccc(C(c2ccc(F)cc2)N2CCN(C/C=C/c3ccccc3)CC2)cc1,-37.4,-3.1%,u,-10.5%,13.1µM*
Cc1cc(C)c(C)c(S(=O)(=O)N2CCN(C(=O)c3ccccc3OCc3c(C)noc3C)CC2)c1C,-6.6,-0.6%,13.1µM*,x,10.4µM*
